Assay results: publication PMC13494018
A number with no mark means an inactive call. How the calls were made is not given here.

B1: design_596_3e5f537c-0703-45f0-993f-ff416531349a_1970_dldesign_0_cycle1_af2pred (protein)
chain: DEEEKEKKLEEARKAKDEAEEALDKAMEKASPEEALELLEEYRKVSKEAQKLVKEEGVEGAAEAAKLLKEQKKYFEEKYKEL
B2: design_596_3e5f537c-0703-45f0-993f-ff416531349a_2018_dldesign_0_cycle1_af2pred (protein)
chain: AAEKKAKAEAKKIVEEAAKIAKEKGYDEGMKYAYKASKELAEKYGKEYGAKAFEEAVDAIGDELAKKVKE
B3: design_596_3e5f537c-0703-45f0-993f-ff416531349a_2079_dldesign_0_cycle1_af2pred (protein)
chain: MEKEELQRRLKETAEKLAEKHPEAAPAARLVIRVGEKANAEEVRKLLELTEKALGENWKEYAAEATEYAVEIEADILVKELK
B4: design_596_3e5f537c-0703-45f0-993f-ff416531349a_2087_dldesign_0_cycle1_af2pred (protein)
chain: MAEKLVEKAKAEMKKLVEEAKKGNPEEARKIRKEIIEKGKKALEEADTEEKKKAAEEIKKIAYKAVEEVLEAYGELLVK
B5: design_596_3e5f537c-0703-45f0-993f-ff416531349a_2102_dldesign_0_cycle1_af2pred (protein)
chain: AEAVAEEMLARIEEARDALTAADPTLADIADSIADAAKERMRAAAAEGRAEEVAEVGERAVRTLEHLAKLAK
B6: design_596_3e5f537c-0703-45f0-993f-ff416531349a_2108_dldesign_0_cycle1_af2pred (protein)
chain: DAVKKAAEEGKERVRRRAEREKKRVTPEARPEIEKAEEKGVKKVEEAAKGTVKEVANAAQEGITEVIEVGAENKIKA
B7: design_596_3e5f537c-0703-45f0-993f-ff416531349a_2173_dldesign_0_cycle1_af2pred (protein)
chain: SELKDLLSEAERARHKAEAIATRAKELAKYDPKEAKKIADEAKKVAEEAKKAAELAEKDPEKGKEAIKKVKEKVKKLEKKVKALEKKV
B8: design_596_3e5f537c-0703-45f0-993f-ff416531349a_2235_dldesign_0_cycle1_af2pred (protein)
chain: GLYEEAKKEAKEAFSYGIAYLSAVSAKDPSLAPEAEKELEEAFEKVEKALKDAKSGKNPEKALKEIKEIRDEWKEKLKEARA
B9: design_596_3e5f537c-0703-45f0-993f-ff416531349a_2320_dldesign_0_cycle1_af2pred (protein)
chain: KKVEELKKKMLEELEKIIEIAKTLPPEEAERLITFAKAARERGEKKGVRGLAKAALNVAFEASKYEETKEAAEKLEELANEIIKLT
B10: design_596_3e5f537c-0703-45f0-993f-ff416531349a_2330_dldesign_0_cycle1_af2pred (protein)
chain: EEALKKAEERYEKYGKKALELAEKVGLKEEVEEGIKDPSKMPEVIKKLEELGEENPEVRKDAYLAASYLQRAQQAYETKKKIEAA
B11: design_597_f3dcd2b3-c7aa-4b15-88bc-bbb8d01a18cd_63_dldesign_0_cycle1_af2pred (protein)
chain: GEAKAEELIKKAKEALREFAETGSLEALDKAEEYAEEISKFTPEVRAKAAEELEKVGEEGSPAARAVAKNLADYLK
B12: design_597_f3dcd2b3-c7aa-4b15-88bc-bbb8d01a18cd_98_dldesign_0_cycle1_af2pred (protein)
chain: AERVEAAGKIALARIDKAGKGTKEELAVASAQAMALVGVTAGASDEEIDAMVDKVEAAAKGANPVADAKKVLTAAIKELAAK
B13: design_597_f3dcd2b3-c7aa-4b15-88bc-bbb8d01a18cd_135_dldesign_0_cycle1_af2pred (protein)
chain: MLTVMQAADIIIDKGAEEAKKAMVETALDVAKKYGIEAGRKAARTLSRIFKNAYGEEEGKEAEKEVLEALEKLEKE
B14: design_597_f3dcd2b3-c7aa-4b15-88bc-bbb8d01a18cd_271_dldesign_0_cycle1_af2pred (protein)
chain: DEAKKKAAEELAEAYEYVAEALALGKKTNEEAKKLAKEAKEEFKKYRDKAKALYKAGNYEEAYKEAKKAYEESKKKLEEIKKIAE
B15: design_597_f3dcd2b3-c7aa-4b15-88bc-bbb8d01a18cd_323_dldesign_0_cycle1_af2pred (protein)
chain: EEVEKKLKELAEKVKKAKELAEKDPEKGIELAKEAIKEAQKLGKEADEETKKKLAEVAEEAVEVRFEALEKLVKS
B16: design_597_f3dcd2b3-c7aa-4b15-88bc-bbb8d01a18cd_362_dldesign_0_cycle1_af2pred (protein)
chain: AAEKAKKAADAFRAIAKAAKLALEDPEKGAAAIQAAVDAAKKESPEIAPYVAAVAEEKLAAVKAKLAAAAAA
B17: design_597_f3dcd2b3-c7aa-4b15-88bc-bbb8d01a18cd_430_dldesign_0_cycle1_af2pred (protein)
chain: AVKEKLERAKKYAEETKKLAKELKKNPKFKKTAEEIEKEAEKVLEEAKKAAEKGDAEAVGEKATELRVLKTAAEQLLKAAK
B18: design_597_f3dcd2b3-c7aa-4b15-88bc-bbb8d01a18cd_570_dldesign_0_cycle1_af2pred (protein)
chain: NAIKKEVEEHLAKAEEYTAKAIETASDPEKFKEYFEKMREEFGKALKAAKADPELKKLAEDKLMEAQMKVTEAKGEAARKKNN
B19: design_597_f3dcd2b3-c7aa-4b15-88bc-bbb8d01a18cd_601_dldesign_0_cycle1_af2pred (protein)
chain: SKAEEKAKELEEKLKKAEELAKKDPKKGAKYAKEIAKEARKAGKETGETEKFAKIADKAYQIAAEAEFKAK
B20: design_597_f3dcd2b3-c7aa-4b15-88bc-bbb8d01a18cd_627_dldesign_0_cycle1_af2pred (protein)
chain: MYKELAENYRKGVRALSRRYRLRAELDPAKAAEYGAEATRERDKLFNASPEEVKKAAEEWAKEEAAVAAEAAALAAAA
B21: design_597_f3dcd2b3-c7aa-4b15-88bc-bbb8d01a18cd_925_dldesign_0_cycle1_af2pred (protein)
chain: HKEENEAMKEILDEFNEAGRKMQEYVKAGKLEEAKKALEEEAKKMLEIGKKAGENALELAEELVEEARRNLEKAIEAAK
B22: design_597_f3dcd2b3-c7aa-4b15-88bc-bbb8d01a18cd_1020_dldesign_0_cycle1_af2pred (protein)
chain: GHSEEGKEISEKIREISRIAKEAGKEIKKYPGGEELMKELGETRDKAIDEAAEGGLEEAKKALEKVKKAAKELLKKAKA
B23: design_597_f3dcd2b3-c7aa-4b15-88bc-bbb8d01a18cd_1026_dldesign_0_cycle1_af2pred (protein)
chain: MEVVEKMAEEIAKAAEEAGDKVTAALARAVAARAKKEKEISPEEAVKRLGEDAKFMAEDNGNEELAKKIKEIAEKALKEV
B24: design_597_f3dcd2b3-c7aa-4b15-88bc-bbb8d01a18cd_1120_dldesign_0_cycle1_af2pred (protein)
chain: MLAKIARIIADITTATAKLLRKTGPKFVKLTKVLAVLADIIGDLALKTGKEEDIKAGGYALAAAERARHAAEAAE
B25: design_597_f3dcd2b3-c7aa-4b15-88bc-bbb8d01a18cd_1306_dldesign_0_cycle1_af2pred (protein)
chain: GKMKEDEEKLKEIEKEAKKAIEEAKKLAKEDPKKGAEYAKKASKEITERGTELGKTMSPEVRKKLAEVVQKAREELTEIAFKAR
B26: design_597_f3dcd2b3-c7aa-4b15-88bc-bbb8d01a18cd_1339_dldesign_0_cycle1_af2pred (protein)
chain: AEAEKYKKEAEKALKELEEIAKKYPSSTKIQANYESAKEYFEHNEQAAKLNPEKAAEAYKKAYEYAKRKLEEAKKIAEELEKKE
B27: design_597_f3dcd2b3-c7aa-4b15-88bc-bbb8d01a18cd_1341_dldesign_0_cycle1_af2pred (protein)
chain: AAAVEAAKAEITKLAAELSAKAFEAKAAASVFPEYKPVYELYKEAAEKAKEGLVLLKALGEKALEEAKKLAEEAKKLAKEGDELEKKL
B28: design_597_f3dcd2b3-c7aa-4b15-88bc-bbb8d01a18cd_1491_dldesign_0_cycle1_af2pred (protein)
chain: DEGEKLKKEFKEEIEEVAKEAKELVKEGVSPKVAARLVENTAEVLIKEAEKHKEGEEIKKAVKEEAEKKKEEILKL
B29: design_597_f3dcd2b3-c7aa-4b15-88bc-bbb8d01a18cd_1493_dldesign_0_cycle1_af2pred (protein)
chain: AEAERARREAALAEAERRAAELIFAAVDEGTKVSNEEAAKVMEETRARIEALMDETGAAYDPERAAEIRDRATATMTRLAESYK
B30: design_597_f3dcd2b3-c7aa-4b15-88bc-bbb8d01a18cd_1536_dldesign_0_cycle1_af2pred (protein)
chain: SGANAAQEARAEYTAAKQLAKINKKDKEKAAKLLEEAYKKVEELAKKADEEGKKIAEKYAKELKELAKKYLKE
B31: design_597_f3dcd2b3-c7aa-4b15-88bc-bbb8d01a18cd_1586_dldesign_0_cycle1_af2pred (protein)
chain: AAAIEKAKAAVEELLKAAEEALKLAEKDPSYAKYAEEVKKKINKVAKELKEALLADPSVANKLQEARQIATEAEATAKIKK
B32: design_597_f3dcd2b3-c7aa-4b15-88bc-bbb8d01a18cd_1719_dldesign_0_cycle1_af2pred (protein)
chain: LEKNVKKAIEAAKKAIEAGKKAKEAGLEELAKEAIEKAKKAIEAAAKDKASGGETAKETANAAQEARQAKSEAESAIKKK
B33: design_597_f3dcd2b3-c7aa-4b15-88bc-bbb8d01a18cd_1746_dldesign_0_cycle1_af2pred (protein)
chain: SLKTKALAEAGRAIALSDSVISALPDSELAKKAKEIKKKAEEAMEKAEKGEKLEEALKEAKKLKEEAKKLRKEAEKEKKA
B34: design_597_f3dcd2b3-c7aa-4b15-88bc-bbb8d01a18cd_1765_dldesign_0_cycle1_af2pred (protein)
chain: SMEEEKKKKEAEKARKEAEKAIEEIKKNPENKELQTEALAKAYEAKAIDKEVGKEAIKKVREAIKEARKKL
B35: design_597_f3dcd2b3-c7aa-4b15-88bc-bbb8d01a18cd_1782_dldesign_0_cycle1_af2pred (protein)
chain: MEEVKKKVAEAVQAGYRAAATLSKEEGKKLREETKELAKKLTELVKKSEELAGDPEKAKALADEATKIAEKAKEEYEKIDKA
B36: design_597_f3dcd2b3-c7aa-4b15-88bc-bbb8d01a18cd_2012_dldesign_0_cycle1_af2pred (protein)
chain: AEAKKEAAKLSEEAAELAAEAWLKAKKAKPEEAEKYKKAAEYFKEAIKILQAGEDLEKAKALYEKGKALYEEA
B37: design_597_f3dcd2b3-c7aa-4b15-88bc-bbb8d01a18cd_2077_dldesign_0_cycle1_af2pred (protein)
chain: EIKKLAAEAFDYYYEAKAMADALKADKNGKEAAKKIEELAKKIKEYGKKILETKDLKEAKKLYEEAKKLYEEAVKIFDEFAK
B38: design_597_f3dcd2b3-c7aa-4b15-88bc-bbb8d01a18cd_2142_dldesign_0_cycle1_af2pred (protein)
chain: AAAAAAAEAARAEAAKAFTEAIDLAYSDPKYIPILEKTSEDSAATFIAAGKLSGKTAEWTAKGELIKKTSERIIKDIKK

Biological target: VTCN1, Q7Z7D3
Sequence (Q7Z7D3 whole entry): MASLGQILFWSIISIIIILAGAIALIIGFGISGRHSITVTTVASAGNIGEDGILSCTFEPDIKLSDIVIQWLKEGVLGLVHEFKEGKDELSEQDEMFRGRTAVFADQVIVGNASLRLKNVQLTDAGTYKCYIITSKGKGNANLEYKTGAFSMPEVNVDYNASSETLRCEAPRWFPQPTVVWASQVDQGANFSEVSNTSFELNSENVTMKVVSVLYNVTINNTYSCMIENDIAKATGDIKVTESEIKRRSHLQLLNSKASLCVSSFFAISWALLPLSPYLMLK

Row | Binder | binding in a display sort
1 | B1 | not found
2 | B2 | not found
3 | B3 | not found
4 | B4 | not found
5 | B5 | not found
6 | B6 | not found
7 | B7 | not found
8 | B8 | not found
9 | B9 | not found
10 | B10 | not found
11 | B11 | binds (active)
12 | B12 | not found
13 | B13 | not found
14 | B14 | not found
15 | B15 | not found
16 | B16 | not found
17 | B17 | not found
18 | B18 | not found
19 | B19 | not found

Row | Binder | binding in a display sort
20 | B20 | not found
21 | B21 | not found
22 | B22 | not found
23 | B23 | not found
24 | B24 | not found
25 | B25 | not found
26 | B26 | not found
27 | B27 | not found
28 | B28 | not found
29 | B29 | not found
30 | B30 | not found
31 | B31 | not found
32 | B32 | not found
33 | B33 | not found
34 | B34 | not found
35 | B35 | not found
36 | B36 | not found
37 | B37 | not found
38 | B38 | not found
